Screening data: PubChem, National Center for Advancing Translational Sciences (NCATS)
An excerpt weighted towards active compounds, which were near 3.1% of everything screened.
VDR inhibitor: blocks the human vitamin D receptor; 0.93% of 400,000 active; Potency, µM, for inactives: max response, negative = inhibition, actives largely listed as inhibitors; P11473; VDR-SRC2-3 peptide fluorescence polarization, 2 h; further: potency means the concentration at half of the fitted maximal effect; on the % scale 0 is the no-effect control and ±100 the full control effect
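Fluorescence polarization assay measuring small-molecule disruption of VDR binding to the coregulator peptide SRC2-3. Compounds were pin-transferred (23 nl) into the reagent mix and incubated 2 h at room temperature before reading.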
Vif-A3F inh: Vif-A3F binding inhibition; Potency, µM (top dose mostly 46.1 µM), without a hit: top-dose activity, negative = active; 0.2% of 390,000 active; AID 602313; HeLa A3F-eYFP + Vif (tagged APOBEC3F with the HIV-1 protein that degrades it), YFP fluorescence increase; further: potency means the concentration at half of the fitted maximal effect; % of control where 0% means no effect; nearly all actives have a fitted effect of over 65% in size
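HeLa cells stably expressing Vif plus C-terminally eYFP-tagged A3F were seeded, incubated overnight at 37 deg C, dosed with compound, incubated overnight again at 37 deg C. Yellow fluorescence (Ex 488/Em 500-530) reported blocked Vif-mediated A3F-eYFP degradation.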
TSHR antagonist: human thyrotropin receptor antagonism; AID 504810; P16473; TSHR-expressing cells, TSH-stimulated cAMP HTRF, 2 h; active compounds read low; 0.2% of 330,000 active; activity change, negative = inhibition, % at 11.5 µM;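 active means activity change below a set negative limit, meaning inhibition stronger than a set level, cut at about -70% in these data; inconclusive means activity change between two set negative limits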; further: on the % scale 0 is the no-effect control and ±100 the full control effect
Target sequence (P16473 whole entry, looked up): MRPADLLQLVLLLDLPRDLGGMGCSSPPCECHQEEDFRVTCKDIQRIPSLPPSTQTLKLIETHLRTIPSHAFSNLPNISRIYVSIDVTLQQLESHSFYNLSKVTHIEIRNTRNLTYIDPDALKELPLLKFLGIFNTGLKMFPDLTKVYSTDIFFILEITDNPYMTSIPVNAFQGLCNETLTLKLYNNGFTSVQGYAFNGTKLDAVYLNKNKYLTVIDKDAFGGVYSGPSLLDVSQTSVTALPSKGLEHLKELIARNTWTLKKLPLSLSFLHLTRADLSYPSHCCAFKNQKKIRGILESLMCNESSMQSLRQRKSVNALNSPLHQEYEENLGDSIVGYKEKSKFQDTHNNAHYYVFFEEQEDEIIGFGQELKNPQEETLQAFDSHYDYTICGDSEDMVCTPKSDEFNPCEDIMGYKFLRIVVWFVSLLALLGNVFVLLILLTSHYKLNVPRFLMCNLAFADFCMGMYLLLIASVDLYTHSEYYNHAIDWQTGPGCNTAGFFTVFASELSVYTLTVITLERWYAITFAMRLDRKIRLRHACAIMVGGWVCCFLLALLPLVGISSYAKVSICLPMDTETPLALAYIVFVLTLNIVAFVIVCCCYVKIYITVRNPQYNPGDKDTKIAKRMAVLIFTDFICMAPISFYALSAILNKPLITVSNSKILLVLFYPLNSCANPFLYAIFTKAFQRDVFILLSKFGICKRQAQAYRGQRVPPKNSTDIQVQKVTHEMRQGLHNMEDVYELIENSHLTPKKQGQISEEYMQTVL
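Read-out is FRET at 665 nm (cryptate excitation 337 nm) from a cryptate-tagged anti-cAMP antibody, competed by cell cAMP against cAMP-d2. Compounds are tested on freshly harvested TSHR cells challenged with 4nM TSH (EC80) for 2 hours at 37 deg C.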
PLK1 PBD block: PLK1 (human) polo-box domain binding inhibition. P53350. Plk1 PBD binding of FITC phosphopeptide, fluorescence polarization. Potency, µM, for inactives: max response, negative = inhibition, hits mostly inhibitors. 2.8% of 360,000 active. AID 720504; further: potency means the concentration at half of the fitted maximal effect; series mostly up to about 57 µM; on the % scale 0 is the no-effect control and ±100 the full control effect; nearly all actives have a fitted effect of over 65% in size
Vif-APOBEC3G blk: blocks the Vif interaction with human APOBEC3G. Q9HC16. HeLa A3G-eYFP + Vif (tagged APOBEC3G with the HIV-1 protein that degrades it), YFP fluorescence, overnight. Potency, µM (titrated, usually from 46.1 µM), inactives show at the top dose activity, negative = active, most hits filed as inhibitors. 0.076% of 410,000 active; further: potency means the concentration at half of the fitted maximal effect; on the % scale 0 is the no-effect control and ±100 the full control effect; nearly all actives have a fitted effect of over 60% in size
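Read-out is eYFP fluorescence (Ex 488/Em 500-530) from Vif-expressing HeLa A3G-eYFP cells; more signal means A3G escaped Vif-mediated degradation. Cells plated overnight, compound pinned in, incubated overnight at 37 deg C.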
* marks the source's active call; other numbers are inactive results; u = inconclusive; x = no result given; ! = not active in a repeat. Unless noted, the call rests on the fitted dose curve; in most records, active means well fitted curve in the direction sought with a large enough effect; inconclusive means small, poorly fitted or top-dose-only effect, or another doubt; inactive means no such curve, though single readings can be large; an effect the other way counts as inactive or inconclusive.

SMILES	VDR inhibitor	Vif-A3F inh	TSHR antagonist	PLK1 PBD block	Vif-APOBEC3G blk
c1csc(CNc2ccnc(-c3ccoc3)n2)c1	22µM*	x	x	x	x
Cc1ccc(CNC(=O)Cc2nc3nc(C)cc(C)n3n2)cc1	-2%	0%	12	0%	4%
CCN1CCN(Cc2ccc(NC(=O)c3ccc(C)c(NC(=O)c4ccno4)c3)cc2C(F)(F)F)CC1	-20%	-1%	-5	-11%	-1%
CC(=O)c1ccc2cccc3c2c1N=CN3C	8%	u	20	-22%	13µM*
NC(=S)Nc1cc(Cl)ccc1Cl	-26%	-25%	-5	-11%	-4%
N[C@@H](CSS(=O)(=O)O)C(=O)O	10µM*!	x	x	x	x
CCC(CC)C(=O)Nc1cccc(/C(C)=N/NC(=O)c2ccccc2Cl)c1	8%	1%	-6	27µM*	0%
O=C(CN(CC(=O)N1CCOCC1)S(=O)(=O)c1ccc(Br)s1)N1CCOCC1	-22%	-1%	x	24µM*	1%
COc1ccccc1CN1CCC2(CC1)CCN(C(=O)c1cccn1C)CC2	4%	x	x	x	x
Cc1ccc(C)c(Cn2c(=O)n(CCCC(=O)NCc3ccco3)c(=O)c3sccc32)c1	12%	-9%	0	30µM*	u
Cc1ccc(-n2nnnc2-c2cnoc2-c2cccc(F)c2)cc1	50µM*	x	-35	21µM*	-11%
O=C(O)c1cccc(Cn2c(Cl)c(/C=N/NC(=O)c3ccccc3)sc2=O)c1	-7%	-2%	-1	-6%	-1%
c1ccc2c(c1)OCCc1c-2[nH]c2ccccc12	5%	-24%	9	-1%	0%
Cc1ccc(C(=O)CSc2ccccn2)cc1	79µM*	2%	8	19µM*	4%
O=C1NN(c2ccc(Cl)c(Cl)c2)C(=O)/C1=C/c1cccc(OC(=O)c2cccs2)c1	x	x	-12	x	x
CN(C)c1ccc(/C=C2\CCc3cc(N)ccc32)cc1	x	x	x	x	1%
CCOC(=O)N1CCC(Nc2nc3ccccc3nc2NS(=O)(=O)c2ccc(Cl)cc2)CC1	u	32µM*	-27	u	-2%
COCCn1c(=O)c(-c2cn(C)c3ccccc23)nc2cnc(Oc3cccc(Cl)c3)nc21	6%	x	x	x	x
CCn1c2ccccc2c2c3ncc4cccn4c3ccc21	u	25µM*	-4	-14%	u
CCCCNC(=O)CSc1nc(CCC)nc2ccccc12	-7%	-5%	-4	4%	-2%
O=C(Nc1ccccc1Sc1ccccc1)c1cnn2c1NC(=C1CC1)C=C2C(F)(F)F	4%	x	x	x	x
COc1ccc(S(=O)(=O)Nc2nc3ccccc3nc2Nc2ccc3c(c2)OCO3)cc1	x	x	-11	x	x
COCCN(C(=S)Nc1cccc(OC)c1)C1CCN(C(C)C)CC1	-14%	-2%	6	-2%	0%
CSc1ccc2nnc(-c3ccc(C)cc3)n2n1	24%	x	x	x	1%
CCNC(=O)c1ccccc1SCC(=O)Nc1ccc(F)cc1	u	-2%	33	9.5µM*	-2%
SMILES	VDR inhibitor	Vif-A3F inh	TSHR antagonist	PLK1 PBD block	Vif-APOBEC3G blk
Nc1ccc(Sc2ccc([N+](=O)[O-])cc2)cc1	3%	-6%	6	-9%	-4%
CC(C)=CCn1cnc2c1C(NOCc1ccccc1)=NCN2	-8%	x	x	x	x
O=C(O)c1cccc2c(-c3ccccc3)c(-c3ccccc3)[nH]c12	-19%	-18%	-14	24µM*	0%
COc1cc(/C=C2/SC(=S)NC2=O)ccc1OS(=O)(=O)c1ccc(C)cc1	50µM*	-1%	u	9.5µM*	-20%
CCOc1ccc(Cl)cc1C(c1c(C)[nH][nH]c1=O)c1c(C)[nH][nH]c1=O	-1%	-30%	-9	u	-7%
COc1ccc2cc(CO)c(Cl)nc2c1	-15%	-13%	-1	6.7µM*	1%
CCc1ccc(N2C(=O)N(CC(=O)C(C)(C)C)c3ccccc3S2(=O)=O)cc1	4%	0%	x	x	-1%
CN(C)CCCNCC(=O)c1c(-c2ccccc2)n(C)c2ccccc12	79µM*	-11%	23	-21%	0%
COc1ccccc1-c1cc(C(=O)Nc2sc3c(c2C#N)CCCC3)no1	79µM*	-3%	x	x	5%
O=C(/C=C/c1ccc2c(c1)OCO2)c1ccccn1	79µM*	u	2	-3%	u
CCc1ccc([C@@H]2CC=C(C(=O)O)[C@H](c3ccc(C(C)(C)C)cc3)N2S(=O)(=O)c2ccc(C)cc2)cc1	-24%	8%	-23	24µM*	-24%
O=C(O)c1ccc(COc2ccc3ccccc3c2/C=C2/NC(=O)N(Cc3ccc(F)cc3)C2=O)cc1	-5%	5%	-13	u	-14%
CS(=O)(=O)Nc1c(O)ccc2c1CCCC2C1=NCCN1 (stereo not given)	3%	x	x	x	x
C/C(=N\NC(=O)c1ccoc1C)c1ccc(Cl)s1	2%	3%	4	-2%	1%
COc1ccc(C2CC(c3ccccc3)Oc3cc(OC)c(OC)c(OC)c32)cc1 (stereo not given)	-28%	x	x	x	3%
CCc1ccc(/C=C2/SC(=S)N(CCC(=O)Nc3ccc(C(=O)O)cc3)C2=O)cc1	x	x	-10	x	x
CCC(C)NC(=O)CN(c1ccc(OC)cc1)S(=O)(=O)c1ccccc1 (stereo not given)	u	-1%	5	21µM*	-6%
N#C/C(=C\c1c(Oc2ccc(Br)cc2)nc2ccccn2c1=O)c1nc2ccccc2s1	40µM*	-6%	x	x	3%
COc1ccc(OC)c(NC(=O)c2sc3nc(Cc4ccccc4)cc(C(F)(F)F)c3c2N)c1	5%	10µM*	18	-10%	0%
Cc1nc(N2CCN(S(=O)(=O)c3ccccc3C#N)CC2)c2c(-c3ccccc3)csc2n1	-23%	0%	-79*	-6%	-1%
Cc1cc(NCCCCO)n2c(nc3ccccc32)c1C#N	21%	-2%	-4	-8%	1%
Cc1ccc(S(=O)OCC(=O)Nc2cc(Cl)ccc2N2CCOCC2)cc1 (stereo not given)	u	-13%	5	17µM*	-1%
O=C(CC1CCCCC1)NCCOc1ccccc1	u	-14%	1	27µM*	2%
CCN(CC)c1ccc(/C=C2\SC(=O)N(C(C)C)C2=O)o1	32µM*	u	-5	63%	u
Cc1ccc(-n2c(-c3ccccc3)nsc2=NC#N)cc1	u	x	x	x	-1%
CCn1c2ccccc2c2cc(C3C(C#N)=C(N)Oc4n[nH]c(COC)c43)ccc21 (stereo not given)	-24%	-2%	2	6µM*	-13%
